DUX4 inh = DUX4-mediated transcription inhibition. 0.8% of 37,000 active. AID 1224904. activity change, negative = inhibition, % (test concentration not listed). 293T-iDUX4 ZSCAN4-Gaussia luciferase reporter, 24 h; stronger effect = lower value;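 active means mean inhibition of at least 10% in the main channel, exceeding the control channel by a set limit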
Large screens that a line does not name were inactive; ! = repeats disagree. This excerpt belongs to a sample that is enriched for hits.

CC(C)CC#Cc1ccc([C@H]2[C@@H](CO)N3CCCCN(S(=O)(=O)Cc4ccccc4)C[C@H]23)cc1	DUX4 inh -14
O=C(NC1CCCC1)N1CC2(C1)[C@H](c1ccccc1)[C@H](CO)N2CC1CC1	none
COc1ccccc1NC(=O)N(C)C[C@@H]1OCc2ccccc2-c2c(n(C)c3ccccc23)C(=O)N([C@H](C)CO)C[C@H]1C	none
COC(=O)C[C@@H]1C[C@H]2c3cc(NC(=O)c4ccc5c(c4)OCO5)ccc3O[C@H]2[C@@H](CO)O1	none
COc1ccc(CNC(=O)C[C@@H]2CC[C@H](NC(=O)CN(C)C)[C@@H](CO)O2)cc1	none
O=C(c1ccc(F)cc1)N1C[C@@H]2N[C@H](C1)C2c1ccc(-c2cccnc2)cc1 (some centres undefined)	none
C[C@@H]1CN([C@H](C)CO)C(=O)c2c(c3ccccc3n2C)-c2ccccc2CO[C@@H]1CN(C)S(C)(=O)=O	none
C[C@H]1CN([C@@H](C)CO)C(=O)CCCn2cc(nn2)CO[C@H]1CN(C)Cc1ccc(C(=O)O)cc1	none
CN1c2ccc(C#Cc3cccnc3)cc2[C@@H]2[C@@H](CCN2C(=O)c2cccc(F)c2)[C@H]1CO	DUX4 inh -37
COC(=O)C[C@H]1CC[C@H]2[C@@H](COc3ccc(NC(=O)c4cnccn4)cc3C(=O)N2C)O1	none
COC(=O)[C@H]1[C@H](CO)[C@H]2Cn3c(ccc(-c4cncnc4)c3=O)[C@H]2N1CCC(F)(F)F	none
COc1ccc2c3c(n(C)c2c1)[C@@H](CO)N(CC1CC1)CC31CN(C(=O)c2ccc(F)cc2)C1	DUX4 inh -26
O=C(Nc1ccc(F)cc1)N1C[C@H]2[C@@H](c3ccccc31)[C@H](CO)N2Cc1ccccc1Cl	none
C[C@H](CO)N1C[C@H](C)[C@@H](CN(C)C(=O)CN2CCOCC2)Oc2ncc(C#C[C@@H](C)O)cc2C1=O	none
O=C(Cc1ccccc1)N1CC(=O)N2[C@@H](CO)[C@@H](c3ccc(C#CCc4ccccc4)cc3)[C@@H]2C1	none
COCC(=O)N1CC[C@@H]2[C@H](CO)Nc3ccc(-c4ccc(C(=O)N(C)C)cc4)cc3[C@@H]21	none
C[C@@H]1CCCCO[C@@H](CN(C)C(=O)CCCN(C)C)[C@H](C)CN([C@@H](C)CO)C(=O)c2cc(NS(=O)(=O)c3ccc(Cl)cc3)ccc2O1	none
CCCC#Cc1ccc([C@H]2[C@H]3CN(S(=O)(=O)Cc4ccccc4)CCCCN3[C@H]2CO)cc1	none
CC(C)[C@H]1COCc2cn(nn2)CC[C@@H](C)C(=O)N1	none
CN1CCCCN2[C@H](C1)[C@H](c1ccc(C#Cc3ccccc3F)cc1)[C@@H]2CO	none
COc1ccc(NC(=O)N(C)C[C@H]2OCc3cn(nn3)CCCC(=O)N([C@@H](C)CO)C[C@H]2C)cc1	none
O=S(=O)(c1ccc(F)cc1)N1[C@@H]2CNC[C@H]1C2c1ccc(-c2cccnc2)cc1 (some centres undefined)	none
COc1ccc2c3c([nH]c2c1)[C@H](CO)N(CC1CC1)CC31CN(C(=O)c2ccccc2)C1	DUX4 inh -24
COc1ccc2c3c(n(C)c2c1)[C@H](CO)N(CC1CC1)CC31CN(C(=O)NC2CCCC2)C1	none
COc1ccc2c3c(n(C)c2c1)[C@H](CO)N(CC1CC1)CC31CN(C(=O)Nc2ccc(F)cc2F)C1	none
OC[C@H]1[C@H](c2ccc(C#Cc3ccccc3)cc2)[C@H]2CN(CC3CCOCC3)CCCCN21	none
CCC(=O)NC[C@@H]1[C@H](c2ccc(-c3ccccc3)cc2)[C@@H](CO)N1C(=O)C1CC1	none
CC[C@@H]1C/C=C\C[C@H](c2ccc(F)cc2)NC(=O)CCC(=O)N1	none
COc1ccc2c3c(n(C)c2c1)[C@@H](CO)N(C(=O)c1ccc(F)cc1)CC31CN(C(C)=O)C1	none
COCC(=O)N1CC[C@@H]2[C@H]1c1cc(C#Cc3ccc(OC)cc3)ccc1N[C@@H]2CO	DUX4 inh -18
CN1c2ccc(-c3cccc(C#N)c3)cc2[C@@H]2[C@@H](CCN2C(=O)CC2CC2)[C@@H]1CO	none
C[C@H](CO)N1C[C@H](C)[C@@H](CN(C)Cc2cccc(C(F)(F)F)c2)OCc2ccccc2-c2c(n(C)c3ccccc23)C1=O	DUX4 inh -54
CC(=O)N1CC(=O)N2[C@H](C1)[C@@H](c1ccc(C#Cc3cccnc3)cc1)[C@@H]2CO	none
